# In PubChem BioAssay (NCATS):
# Inconclusive results are not listed. Entries that show only a call come without a potency. Values without a mark were called inactive. Calls of active or inactive are those of the source. Unless noted, calls follow the shape of the dose curve; as a rule, active = well fitted curve in the direction sought with a large enough effect; inconclusive = small, poorly fitted or top-dose-only effect, or another doubt; inactive = no such curve, though single readings can be large; an effect the other way counts as inactive or inconclusive.
# Key:
# [1] = target: Furin (Homo sapiens) (UniProt P09958); test: Furin counterscreen qHTS for Zika virus inhibitors (AID 1347149); also: nearly all actives have a fitted effect of over 70% in size; also: potency is read from the fitted curve at half-maximal effect;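 as to activity change, negative = inhibition: purified recombinant full-length human furin enzyme at 5 nM; fluorescence gain from furin cutting a BOC-RVRR-AMC peptide substrate over 15 min; top concentration of the series differs between compounds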
# Sequence of Furin (Homo sapiens) (P09958 whole entry, looked up): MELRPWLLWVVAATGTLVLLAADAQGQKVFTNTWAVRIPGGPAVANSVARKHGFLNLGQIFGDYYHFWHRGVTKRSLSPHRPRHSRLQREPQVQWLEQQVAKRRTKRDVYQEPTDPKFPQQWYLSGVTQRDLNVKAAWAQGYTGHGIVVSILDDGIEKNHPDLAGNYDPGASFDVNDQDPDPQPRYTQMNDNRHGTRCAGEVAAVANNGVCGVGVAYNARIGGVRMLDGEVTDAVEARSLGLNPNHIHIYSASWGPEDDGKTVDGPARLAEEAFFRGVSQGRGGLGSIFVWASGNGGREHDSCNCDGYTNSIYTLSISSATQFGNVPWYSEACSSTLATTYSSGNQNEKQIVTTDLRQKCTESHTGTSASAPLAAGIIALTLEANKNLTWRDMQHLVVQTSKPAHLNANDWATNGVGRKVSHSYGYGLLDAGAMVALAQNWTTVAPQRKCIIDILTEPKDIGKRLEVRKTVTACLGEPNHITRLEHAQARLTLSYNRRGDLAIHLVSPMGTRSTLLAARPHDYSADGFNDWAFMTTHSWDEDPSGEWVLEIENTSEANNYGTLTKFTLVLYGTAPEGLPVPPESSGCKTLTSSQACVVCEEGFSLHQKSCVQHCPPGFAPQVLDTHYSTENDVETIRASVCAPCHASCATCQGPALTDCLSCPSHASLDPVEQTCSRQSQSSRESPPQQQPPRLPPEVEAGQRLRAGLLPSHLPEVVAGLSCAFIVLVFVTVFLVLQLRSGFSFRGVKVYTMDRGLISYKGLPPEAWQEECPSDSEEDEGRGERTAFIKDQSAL
# Outline: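 Counterscreen measures cleavage of 2 microM BOC-RVRR-AMC, below its ~15 microM Km, by 5 nM full-length human furin at pH 7.0 after a 15-min compound preincubation. Inhibition derives from the 15-min fluorescence increase at 37C.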
# [2] = ZIKV-mCherry secondary qHTS for Zika virus inhibitors (AID 1347158); also: top concentration of the series differs between compounds
# Outline: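 Read-out is percent infection: mCherry-positive Vero cells (nuclear-proximal intensity >450 RFU, 3 SD above negative controls) counted by high-content imaging of Hoechst-stained, PFA-fixed wells after 48-72 h with ZIKV-mCherry at MOI 1 and compound.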
# [3] = system: Zika virus NS2B-NS3 protease (linked); test: 384 well plate NINDS AMC confirmatory qHTS for Zika virus inhibitors (AID 1347163); also: nearly all actives have a fitted effect of over 50% in size; also: potency is read from the fitted curve at half-maximal effect;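 as to activity change, negative = inhibition: linked protease at 5 30 or 60 nM final depending on run; fluorescence of AMC released from Ac-VKTGKR-AMC peptide cleaved by the protease; top concentration of the series differs between compounds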
# Outline: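 Enzyme (5, 30 or 60 nM final) first met test compounds for ~15 min. The AMC-tagged peptide Ac-VKTGKR-AMC followed at 30 microM. Fluorescence was then recorded at 25 min and scaled against no-enzyme and no-inhibitor wells.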
# [4] = Tertiary RLuc qRT-PCR qHTS assay for Zika virus inhibitors (AID 1347169); also: top concentration of the series differs between compounds; nearly all actives have a fitted effect of over 55% in size
# Outline: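 Inhibition of ZIKV-RLuc replication in Vero cells, read as Renilla luminescence 1-1.5 hrs after live-cell substrate addition, following 48-72 hrs infection at MOI 1-2 in presence of compound.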
# [5] = target: Cytochrome P450 2C9 (Homo sapiens) (UniProt P11712); test: Cytochrome P450 family 2 subfamily C member 9 (CYP2C9) small molecule antagonists: luciferase biochemical (cell-free) qHTS assay (AID 1645842; active = well fitted curve in the direction sought with a large enough effect in the repeat runs; an effect the other way counts as inactive or inconclusive; also: series mostly up to about 57 µM; nearly all actives have a fitted effect of over 55% in size)
# Sequence of Cytochrome P450 2C9 (Homo sapiens) (P11712 whole entry, looked up): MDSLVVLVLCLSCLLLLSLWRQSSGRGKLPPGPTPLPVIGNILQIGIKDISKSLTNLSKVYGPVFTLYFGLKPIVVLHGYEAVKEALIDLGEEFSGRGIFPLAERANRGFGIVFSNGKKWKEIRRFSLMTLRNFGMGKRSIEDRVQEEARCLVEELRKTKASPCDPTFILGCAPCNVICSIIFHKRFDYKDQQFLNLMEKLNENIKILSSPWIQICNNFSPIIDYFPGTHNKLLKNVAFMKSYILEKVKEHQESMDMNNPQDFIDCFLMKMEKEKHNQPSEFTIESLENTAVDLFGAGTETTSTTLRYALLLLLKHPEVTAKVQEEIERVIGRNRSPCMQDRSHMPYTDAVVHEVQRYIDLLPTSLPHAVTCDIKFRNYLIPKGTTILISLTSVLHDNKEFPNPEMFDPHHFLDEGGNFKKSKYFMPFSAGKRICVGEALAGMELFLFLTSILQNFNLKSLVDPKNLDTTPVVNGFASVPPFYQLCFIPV
# Outline: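 P450-Glo CYP2C9 system: proluciferin substrate with enzyme in mix containing 0.4% BSA, 10 min at room temperature, then NADPH regeneration solution added and incubated 1 h at 37C. Detection reagent stopped reaction; luminescence read after 20 min as RLU.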
# [6] = system: Zika virus NS2B-NS3 protease (linked construct); test: 384 well plate NINDS Rhodamine confirmatory qHTS for Zika virus inhibitors (AID 1347164); also: nearly all actives have a fitted effect of over 65% in size; also: potency is read from the fitted curve at half-maximal effect; as to activity change, negative = inhibition: top concentration of the series differs between compounds
# Outline: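 Cleavage of Ac-LKRR-Rhodamine 110 (10 microM final) by linked protease (final 5, 30 or 60 nM) was followed as fluorescence at 485/538 nm after 25 min, room temperature, dark. Compounds preincubated ~15 min.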
# [7] = Vero cells viability qHTS for Zika virus inhibitors (AID 1347167)
# Outline: (§1)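 Luminescent ATP readout (CellTiter Glo) after 30 min at 37 degrees C gives viability; cells in DMEM + 4% FBS were treated 24 to 48 hours with compound, following overnight attachment.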
# [8] = HepG2 cells viability qHTS for Zika virus inhibitors (AID 1347168)
# Outline: as §1
# [9] = Confirmatory screen NINDS Rhodamine qHTS for Zika virus inhibitors (AID 1347161);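 also: purified Zika NS2B-NS3 protease with linked NS2B cofactor domain and Rhodamine110 peptide substrate; series mostly up to about 110 µM; nearly all actives have a fitted effect of over 60% in size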
# Outline: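 Enzyme (25 nM, linked NS2B-NS3) was preincubated 15 min with compound in 10 mM Tris-HCl pH 8.0, 0.01% Tween 20. Rhodamine110 substrate (1.5 microM) was then added and fluorescence read at start and after 15 min.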
# [10] = target: Rap guanine nucleotide exchange factor 3 (Homo sapiens) (UniProt O95398); test: Confirmatory qHTS for antagonist of cAMP-regulated guanine nucleotide exchange factor 3 (EPAC1) (AID 1645880); also: nearly all actives have a fitted effect of over 55% in size
# Sequence of Rap guanine nucleotide exchange factor 3 (Homo sapiens) (O95398 whole entry, looked up): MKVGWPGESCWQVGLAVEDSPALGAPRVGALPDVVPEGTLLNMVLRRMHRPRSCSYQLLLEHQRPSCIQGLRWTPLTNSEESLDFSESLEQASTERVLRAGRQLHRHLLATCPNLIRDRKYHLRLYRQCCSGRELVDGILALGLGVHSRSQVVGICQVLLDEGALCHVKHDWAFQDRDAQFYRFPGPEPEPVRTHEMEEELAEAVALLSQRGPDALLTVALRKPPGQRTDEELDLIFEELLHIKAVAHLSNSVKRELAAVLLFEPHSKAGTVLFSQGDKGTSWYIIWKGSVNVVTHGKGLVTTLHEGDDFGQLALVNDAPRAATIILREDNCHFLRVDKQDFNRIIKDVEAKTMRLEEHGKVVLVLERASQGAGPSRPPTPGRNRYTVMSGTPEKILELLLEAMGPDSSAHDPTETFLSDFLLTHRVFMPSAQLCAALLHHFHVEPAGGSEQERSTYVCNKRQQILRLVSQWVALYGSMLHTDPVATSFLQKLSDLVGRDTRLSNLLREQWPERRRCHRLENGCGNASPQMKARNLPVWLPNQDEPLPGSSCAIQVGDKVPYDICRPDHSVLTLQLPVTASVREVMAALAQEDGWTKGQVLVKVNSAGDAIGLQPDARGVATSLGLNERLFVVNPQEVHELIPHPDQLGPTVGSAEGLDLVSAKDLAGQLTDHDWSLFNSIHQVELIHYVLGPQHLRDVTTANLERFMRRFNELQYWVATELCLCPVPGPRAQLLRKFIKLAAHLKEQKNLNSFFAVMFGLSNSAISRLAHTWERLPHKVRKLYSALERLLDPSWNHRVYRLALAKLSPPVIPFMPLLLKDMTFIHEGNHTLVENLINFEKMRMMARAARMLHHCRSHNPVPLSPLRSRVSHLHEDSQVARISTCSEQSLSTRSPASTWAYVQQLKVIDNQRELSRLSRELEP
# Outline: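 Released BODIPY-GDP fluoresces less than Rap1-bound BODIPY-GDP; the signal is followed at 480/540 nm at 5-min intervals over 30 min, after 5 min at room temperature. Reactions contain 100 nM EPAC1, 250 nM RAP1B-BODIPY-GDP and 50 uM GDP; results are normalized to ATA and DMSO.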
# [11] = target: Rap guanine nucleotide exchange factor 3 (Homo sapiens) (UniProt O95398); test: Confirmatory qHTS for agonist of cAMP-regulated guanine nucleotide exchange factor 3 (EPAC1) (AID 1645881);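 also: EPAC1 catalysed release of BODIPY-GDP from Rap1B seen as fluorescence loss; nearly all actives have a fitted effect of over 75% in size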
# [12] = target: Rap guanine nucleotide exchange factor 4 (Homo sapiens) (UniProt Q8WZA2); test: Confirmatory qHTS for agonist of cAMP-regulated guanine nucleotide exchange factor 4 (EPAC2) (AID 1645884);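 also: nucleotide exchange releases bodipy-GDP from Rap1 and this lowers its fluorescence; nearly all actives have a fitted effect of over 65% in size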
# Sequence of Rap guanine nucleotide exchange factor 4 (Homo sapiens) (Q8WZA2 whole entry, looked up): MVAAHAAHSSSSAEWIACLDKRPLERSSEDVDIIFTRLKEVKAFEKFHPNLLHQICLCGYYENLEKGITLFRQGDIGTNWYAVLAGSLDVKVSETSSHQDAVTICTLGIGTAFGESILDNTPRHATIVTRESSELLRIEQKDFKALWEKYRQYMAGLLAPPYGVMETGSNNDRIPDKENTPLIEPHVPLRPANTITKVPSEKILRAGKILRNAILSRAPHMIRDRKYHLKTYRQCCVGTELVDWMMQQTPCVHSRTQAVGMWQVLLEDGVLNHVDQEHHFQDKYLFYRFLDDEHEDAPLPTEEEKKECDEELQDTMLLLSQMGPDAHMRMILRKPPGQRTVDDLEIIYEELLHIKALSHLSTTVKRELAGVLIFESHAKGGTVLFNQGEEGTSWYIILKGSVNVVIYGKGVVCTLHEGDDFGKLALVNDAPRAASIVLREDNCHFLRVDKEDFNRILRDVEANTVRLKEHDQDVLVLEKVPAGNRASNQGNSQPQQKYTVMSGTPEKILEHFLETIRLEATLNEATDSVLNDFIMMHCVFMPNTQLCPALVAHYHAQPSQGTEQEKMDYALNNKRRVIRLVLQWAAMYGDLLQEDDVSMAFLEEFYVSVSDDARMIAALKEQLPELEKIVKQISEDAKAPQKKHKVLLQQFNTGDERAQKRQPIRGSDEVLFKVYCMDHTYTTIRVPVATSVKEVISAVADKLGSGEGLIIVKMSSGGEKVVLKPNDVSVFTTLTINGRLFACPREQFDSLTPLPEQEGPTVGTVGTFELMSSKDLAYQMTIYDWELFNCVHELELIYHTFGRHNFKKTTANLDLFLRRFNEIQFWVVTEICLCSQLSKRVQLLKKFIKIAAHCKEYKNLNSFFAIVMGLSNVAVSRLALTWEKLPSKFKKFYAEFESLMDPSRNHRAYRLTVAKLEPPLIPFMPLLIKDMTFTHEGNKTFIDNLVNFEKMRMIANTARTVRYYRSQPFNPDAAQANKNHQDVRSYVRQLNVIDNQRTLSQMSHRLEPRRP
# [13] = target: Rap guanine nucleotide exchange factor 4 (Homo sapiens) (UniProt Q8WZA2); test: Confirmatory qHTS for antagonist of cAMP-regulated guanine nucleotide exchange factor 4 (EPAC2) (AID 1645885); also: nearly all actives have a fitted effect of over 25% in size
# [14] = target: Rap guanine nucleotide exchange factor 3 (Homo sapiens) (UniProt O95398); test: Counterscreen qHTS for antagonist of cAMP-regulated guanine nucleotide exchange factor 3 (EPAC1) (AID 1645888)
# Outline: (§2)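 Rap1B-BODIPY-GDP 250 nM + GDP 50 uM; cpds 7-pt, final 9.74 nM–152 uM (activator mode) or from 7.32 nM upwards (inhibitor mode); RT; FI 480/540 nm at 5 and 30 min, then ± cAMP, reread.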
# [15] = target: Rap guanine nucleotide exchange factor 3 (Homo sapiens) (UniProt O95398); test: Counterscreen qHTS for agonist of cAMP-regulated guanine nucleotide exchange factor 3 (EPAC1) (AID 1645889); also: nearly all actives have a fitted effect of over 40% in size
# Outline: as §2
structure (smiles),measurement,setting,value
Cc1cccc(C(=O)Nc2ccc(C(=O)OCc3cc(=O)n4nc(C5CC5)sc4n3)cc2)c1,Potency,[1],26.4 µM (active)
same,Potency,[2],inactive
same,Potency,[3],inactive
same,Potency,[4],inactive
Cc1ccc(-c2nnc(Nc3ccccc3)c3ccccc23)cc1S(=O)(=O)NCc1nc2ccccc2[nH]1,Potency,[1],41.8 µM (active)
same,Potency,[2],inactive
same,Potency,[3],inactive
same,Potency,[5],inactive
COc1ccc(C(=O)Nc2ccc(C(=O)OCc3cc(=O)n4nc(C5CC5)sc4n3)cc2)cc1,Potency,[1],13.2 µM (active)
same,Potency,[4],inactive
O=C(O)COc1ccc(-c2nccc3c2C(=O)N(Cc2ccccc2)CC(COc2ccc4cccnc4c2)O3)cc1 (stereo not drawn),Potency,[1],49.4 µM (active)
same,Potency,[6],44.7 µM (active)
same,Potency,[4],inactive
CCCCOc1ccc(C2C(=O)N(C3CCCCC3)CC(=O)N2C2CCCCC2)cc1 (stereo not drawn),Potency,[1],inactive
same,Potency,[7],inactive
same,Potency,[8],inactive
same,Potency,[4],inactive
Cc1cccc(OCC(=O)Nc2ccc(C(=O)OCc3cc(=O)n4nc(C5CC5)sc4n3)cc2)c1,Potency,[1],inactive
same,Potency,[4],inactive
O=C(COc1ccccc1)Nc1ccc(C(=O)OCc2cc(=O)n3nc(C4CC4)sc3n2)cc1,Potency,[1],inactive
same,Potency,[9],inactive
same,Potency,[4],inactive
COc1ccccc1C(=O)Nc1ccc(C(=O)OCc2cc(=O)n3c4c(sc3n2)CCCC4)cc1,Potency,[1],7.44 µM (active)
same,Potency,[2],inactive
same,Potency,[4],inactive
COc1ccc(C(=O)Nc2ccc(C(=O)OCc3cc(=O)n4nc(C(C)C)sc4n3)cc2)cc1,Potency,[1],59.1 µM (active)
same,Potency,[2],inactive
same,Potency,[4],inactive
O=C(O)COc1ccc(-c2nccc3c2C(=O)N(Cc2cccc(C(F)(F)F)c2)CC(COc2cccc(F)c2)O3)cc1 (stereo not drawn),Potency,[1],inactive
same,Potency,[2],inactive
same,Potency,[6],28.2 µM (active)
same,Potency,[4],inactive
CCCCCCc1cc2cc(-c3cn4c(n3)sc3cc(OC)ccc34)c(=O)oc2cc1O,Potency,[1],inactive
same,Potency,[2],inactive
same,Potency,[3],inactive
same,Potency,[6],35.5 µM (active)
same,Potency,[4],inactive
same,Potency,[10],inactive
same,outcome,[11],inactive
same,outcome,[12],inactive
same,"activity change, negative = inhibition",[13],-6.89% [at 12.7 µM]
same,outcome,[14],inactive
same,Potency,[15],inactive
Fc1cc(C2=Nn3c(COc4ccc(Cl)cc4Cl)nnc3S/C2=C\c2ccc(-c3ccc(Cl)cc3)o2)c(Cl)cc1Cl,Potency,[1],inactive
same,Potency,[2],inactive
same,Potency,[3],158 µM (active)
same,Potency,[6],inactive
same,Potency,[4],inactive
